Hits are enriched below; roughly 1.5% of the tested compounds scored in any of these assays.
GCN5L2 inh = blocks human GCN5L2 histone acetyltransferase; Q92830; GCN5L2 HAT assay, ThioGlo1 CoA-SH fluorescence; Potency, µM (highest dose often 58.9 µM), for inactives: top-dose activity change, negative = inhibition, usual class: inhibitors; 390,000 compounds, 0.21% hits; AID 504327; note: potency is the fitted concentration of half-maximal effect
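ThioGlo1-coupled HAT assay: 20nM GCN5L2, 70uM acetyl-CoA, 75uM H3(1-25) peptide, pH 7.5. Fluorescence read at 340/540nm at start and after 20 min at room temperature.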
APEX1 inh = blocks human APE1 abasic DNA cleavage | Potency, µM (series often up to 65.8 µM), inactives show top-dose activity change, negative = inhibition, hits mostly inhibitors | AID 2517 | recombinant APE1, TAMRA/BHQ-2 abasic DNA cleavage fluorescence | 350,000 compounds, 0.35% hits | P27695;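 note: potency is the fitted concentration of half-maximal effect; plate controls were vehicle for no effect and reference inhibitor for full effect; nearly all actives have a fitted effect of over 55% in size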
Target sequence (P27695 whole entry, looked up): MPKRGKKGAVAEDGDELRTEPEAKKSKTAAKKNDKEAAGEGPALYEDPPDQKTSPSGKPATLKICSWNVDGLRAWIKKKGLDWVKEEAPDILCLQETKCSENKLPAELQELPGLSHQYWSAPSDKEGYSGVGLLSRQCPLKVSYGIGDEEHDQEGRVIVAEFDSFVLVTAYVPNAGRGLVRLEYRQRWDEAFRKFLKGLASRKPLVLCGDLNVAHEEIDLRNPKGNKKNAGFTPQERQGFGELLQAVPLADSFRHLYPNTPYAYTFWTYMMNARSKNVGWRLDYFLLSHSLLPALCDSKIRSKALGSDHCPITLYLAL
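Step 1: APE1 (0.75 nM) with compound, 15 min RT. Step 2: add 50 nM fluorophore/quencher THF duplex. Step 3: three fluorescence reads 60 s apart (525/598 nm); read 3 minus read 1 = reaction progress.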
RECQ1 helicase = RECQ1 (human) helicase inhibition. Potency, µM (doses to about 57.3 µM), for inactives: top-dose activity, negative = inhibition, usual class: inhibitors. 240,000 compounds, 0.54% hits. AID 2549. RECQ1 DNA unwinding, red fluorescence kinetic read. P46063;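 note: potency is the fitted concentration of half-maximal effect; plate controls were vehicle for no effect and no enzyme for full effect; nearly all actives have a fitted effect of over 30% in size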
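50 nM RECQ1T1 preincubated 15 min with compound in Tris pH 8.0 buffer with MgCl2, DTT, Tween-20 and 2.5 ug/ml poly(dI-dC); started with 200 nM TAMRA/BHQ-2 forked duplex and 2 mM ATP. Unwinding read as fluorescence (525/598 nm), two reads 2 h apart.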
FEN1 inhibitor = human FEN1 inhibition; P39748; Recombinant FEN1 flap cleavage, fluorescence, 15 min; Potency, µM (titrated, usually from 114 µM), inactives show at the top dose activity change, negative = inhibition, hits mostly inhibitors; 390,000 compounds, 0.35% hits; AID 588795; note: potency is the fitted concentration of half-maximal effect; nearly all actives have a fitted effect of over 65% in size
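FEN1 at 10 nM, compound pretreatment for 15 min (room temperature), 50 nM final substrate to initiate; endpoint reads at 0 and 15 min; DMSO-only plates used as vehicle background.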
BLM helicase inh = blocks DNA unwinding by human BLM helicase; recombinant BLM DNA unwinding, fluorescence dequenching; Potency, µM (top dose mostly 56.1 µM), inactives show top-dose activity change, negative = inhibition, hits mostly inhibitors; P54132; 350,000 compounds, 0.2% hits;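 note: potency is the fitted concentration of half-maximal effect; plate controls were vehicle for no effect and no enzyme for full effect; nearly all actives have a fitted effect of over 35% in size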
PI5P4K alpha inh = inhibitors of human PI5P4K alpha; P48426; PI5P4Kalpha enzyme, ADP-Glo luminescence, 60 min; hits give low values; max response, %; 330,000 compounds, 1.2% hits; active = max response of -50% or lower; inconclusive = between -30% and -50%; inactive = -30% or higher; note: value at the top dose of about 77 µM
Target sequence (P48426 whole entry, looked up): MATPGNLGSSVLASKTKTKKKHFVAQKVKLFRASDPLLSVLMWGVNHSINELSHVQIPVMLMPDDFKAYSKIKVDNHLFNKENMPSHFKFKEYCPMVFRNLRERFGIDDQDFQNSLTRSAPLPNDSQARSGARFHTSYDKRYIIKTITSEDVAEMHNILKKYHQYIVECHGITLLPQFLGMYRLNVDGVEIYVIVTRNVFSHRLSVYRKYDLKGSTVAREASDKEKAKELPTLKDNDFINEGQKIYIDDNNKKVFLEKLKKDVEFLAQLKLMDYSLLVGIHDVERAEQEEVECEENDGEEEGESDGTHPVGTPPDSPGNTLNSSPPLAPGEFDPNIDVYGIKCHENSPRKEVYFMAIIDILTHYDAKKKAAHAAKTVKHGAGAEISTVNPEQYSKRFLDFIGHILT
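Quantitative HTS of the MLSMR library against PI5P4Kalpha with substrate. ATP added last at 5 microM final; room temperature, 60 minutes. Remaining ATP depleted, ADP converted and read as luminescence.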
Numbers without * were called inactive; i = inactive; ? = inconclusive; . = not tested or not shown; [ ] = another dose, or the depositor's remark. Unless noted, calls come from the whole dose curve; as a rule, active = well fitted curve in the direction sought with a large enough effect; inconclusive = small, poorly fitted or top-dose-only effect, or another doubt; inactive = no such curve, though single readings can be large; an effect the other way counts as inactive or inconclusive. Unless noted, % is set by controls: 0 for no effect and ±100 for the full control effect.

SMILES	GCN5L2 inh	APEX1 inh	RECQ1 helicase	FEN1 inhibitor	BLM helicase inh	PI5P4K alpha inh
COc1cccc(/C=C2\SC(=S)N(NS(=O)(=O)c3ccccc3)C2=O)c1OC	0%	34%	.	-3%	-4%	-60*
CCOC(=O)N1CCc2c(sc3[nH]c(=S)[nH]c(=S)c23)C1	1%	-2%	-4%	-29%	-1%	-67*
COc1cccc(Nc2ncc3nc(-c4ccc(F)cc4)c(=O)n(CCC#N)c3n2)c1	2%	-2%	-8%	.	0%	.
O=Cc1cn(CC(=O)N2CCCCC2)c2ccccc12	1%	17%	-12%	1%	3%	6
NS(=O)(=O)c1ccc(NC(=O)/C=C/c2ccco2)cc1	-4%	?	-9%	-25%	-4%	-63*
CC1(C)CCc2cc(O)ccc2O1	.	.	.	13%	.	.
COc1ccc(NC(=O)c2cc(-c3ccc(C)o3)nc3ccccc23)cc1OC	-22%	-12%	-5%	-8%	-17%	-53*
O=C1CCc2cc(-c3csc(-c4ccc(O)cc4)n3)ccc2N1	.	.	.	-19%	.	.
O=C(N/N=C/c1ccc([N+](=O)[O-])o1)c1ccccc1NS(=O)(=O)c1cccs1	-4%	1%	-8%	?	-4%	-57*
CC(C)(C)NC(=S)N/N=C/c1cc(Br)c(O)c(Br)c1	-5%	-1%	2%	17%	-12%	-91*
Cc1ccc(-c2csc3ncn(CC#N)c(=O)c23)cc1C	-12%	-73%	.	?	-28%	-91*
CNS(=O)(=O)c1cccc(C(=O)OCc2cc(=O)n3cc(Br)ccc3n2)c1	-4%	3%	-2%	-2%	-9%	-19
CCOC(=O)c1c(C)oc2c1c(CN1CCN(CCO)CC1)c(O)c1ccccc12	-7%	-5%	-5%	-21%	-3%	-98*
CCc1ccccc1NC(=O)CSc1ccsc1[N+](=O)[O-]	-16%	9%	-2%	-10%	-22%	-57*
O=C1NC(=NCc2ccccc2)S/C1=C\c1ccccc1	21%	3%	4%	0%	-5%	-5
CC1Cc2ccccc2N1C(=O)COC(=O)c1ccco1 (stereo not drawn)	.	.	.	.	.	2
COc1cccc(CN2Cc3cccc4c3[C@H](C=CC4)CC2=O)c1	.	.	.	-10%	.	.
C[C@@H]1CC[C@@]2(OC1)O[C@H]1C[C@H]3[C@@H]4CC[C@H]5C[C@@H](O)CC[C@]5(C)[C@H]4CC(=O)[C@]3(C)[C@H]1[C@@H]2C	.	-2%[21 µM]	.	.	.	.
O=S(=O)(O)c1cc(O)c2c(N=Nc3ccc(Nc4ccccc4)c4c(S(=O)(=O)O)cccc34)cc(S(=O)(=O)O)cc2c1	13µM*	.	.	.	79%	.
CC(C)C[C@@H](CN=[N+]=[N-])N1CCN(CCc2ccccc2)CCC1=O	.	.	.	-8%	.	.
O=C1c2ccccc2-c2onc3c(N4CCN(CCO)CC4)cc(N4CCN(C(=O)c5ccco5)CC4)c1c23	-9%	3%	.	45µM*	-20%	?
COc1ccc(OC)c2c(=S)c3ccccc3[nH]c12	14µM*	?	-3%	.	-3%	.
CC(=O)Nc1ccc2c3c(cccc13)C(=O)N(c1ccccc1)C2=O	22µM*	-3%	-5%	-2%	-2%	0
CNc1ccc(/C=C/c2ccnc3ccccc23)cc1	.	.	.	-35%	.	.
O=C(Nc1sc2c(c1C(=O)O)CCCC2)c1ccccc1Cl	-6%	6%	.	-10%	3%	-3
SMILES	GCN5L2 inh	APEX1 inh	RECQ1 helicase	FEN1 inhibitor	BLM helicase inh	PI5P4K alpha inh
CCn1cc(C(=O)N2CCN(c3ccc([N+](=O)[O-])cc3)CC2)c(=O)c2ccc(C)nc21	-13%	-2%	-1%	-5%	4%	-1
O=C1NC(=S)S/C1=C\c1cccc([N+](=O)[O-])c1	.	.	.	?	.	-65*
O=c1c(-c2ccccc2)nc2cnc(N3CCNCC3)nc2n1Cc1ccc(F)cc1	18µM*	2%	-1%	.	-8%	.
NNc1nc2c(-c3ccc(Cl)cc3)nnn2c2ccccc12	-5%	-1%	-4%	-12%	1%	-2
COc1ccc(/C=C2/SC(=S)N(NS(=O)(=O)c3ccc(C)cc3)C2=O)cc1	-12%	-18%	.	?	-4%	?
O=C(O)c1cc(NCc2cc(O)ccc2O)ccc1O	-15%	-5%	10%	8.9µM*	.	.
O=C(N/N=C/c1ccccn1)c1cc(-c2ccc3ccccc3c2)n[nH]1	-7%	-2%	-27%	45µM*	?	?
Cc1ccc(N2C(=O)C3C4C=CC(C4)C3C2=O)cc1C (stereo not drawn)	0%	-5%	-10%	-8%	2%	.
COC1=C/C(=C/c2c(N)n3c(nc2=O)sc2cc(S(C)(=O)=O)ccc23)C=CC1=O	-11%	-8%	-11%	-24%	-2%	-76*
O=C(NCCc1ccccc1)C(c1ccncc1)N(C(=O)c1csnn1)C1CC1 (stereo not drawn)	-2%	0%	-1%	-5%	2%	.
CC(C)Cn1c2c(c(O)c(C(=O)Nn3c(Cc4ccccc4)nc4ccccc4c3=O)c1=O)CCCC2	-4%	-1%	-7%	-1%	-10%	-6
COc1ccccc1CNC(=O)CSC1=NCCS1	-12%	0%	-19%	5%	-4%	2
COC1=C/C(=C/c2c(N)n3nc(-c4ccc(C)cc4)sc3nc2=O)C=CC1=O	-4%	1%	15%	?	?	-74*
CCCNc1ncc2c(=O)[nH][nH]c(=O)c2n1	.	.	.	10%	.	-55*
Cc1ccc(/C=N/Nc2ccnc3cc(Cl)ccc23)c(C)c1	24%	3%	-11%	?	-14%	-82*
NC(=O)c1c(NC(=O)c2ccncc2)sc2c1CCCC2	-12%	-1%	-8%	-20%	-6%	-6
CC(C)NC[C@H](O)c1ccc(O)c(O)c1	-6%	?	-4%	-11%	-18%	-2
CCCCC(=O)Nc1ccc(C(=O)NNC(=O)CCc2ccccc2)cc1	23%	-4%	-22%	-14%	-9%	.
C[C@@H]1C=C(C(=O)NCc2nc3ccccc3[nH]2)O[C@H](OCc2ccc(CO)cc2)C1	-3%	-4%	i	-3%	0%	-11
COc1ccc(/C=N\NC(=O)c2cc(O)c(O)c(O)c2)cc1CN1CCN(c2ccc(F)cc2)CC1	-6%	?	-5%	14µM*	-17%	-25
CNCc1ccccc1Sc1ccc(O)c(O)c1	-5%	32µM*	?	?	-2%	?
CN(C)c1ccc(NC2=C([N+](=O)[O-])CS(=O)(=O)C2)cc1	0%	-8%	20µM*	0%	-7%	.
O=c1c(/C=N/Nc2ccccc2)c(Sc2nnnn2-c2ccccc2)nc2ccccn12	-3%	0%	i	-11%	-2%	.
C=CCN(C(=O)Cc1cccs1)c1nc(-c2ccc(S(C)(=O)=O)cc2)cs1	-14%	17%	.	-4%	-11%	-63*

Compound activity deposited in PubChem by National Center for Advancing Translational Sciences (NCATS).
